{"source": "PubChem BioAssay AID1117291", "about": "(Broad Institute, 2014)", "note": "Potency and affinity values are given separately. Records with an inconclusive call do not appear. Where a call stands in place of a potency, no number is given. Activity calls are given as the source filed them.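 Rule for the calls: active = compound whose fitted half-maximal potency lies at or below double its highest tested dose in every test; inconclusive = tests disagree, or a flat partial loss, or a poor fit; inactive = every test inactive.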", "data": [{"experiment": "hepatoma cell viability loss – CellTiter-Glo luminescence, dry powder, set 20, cytotoxicity control, dose response (AID 1117291)", "conditions": "HepG2 viability, CellTiter-Glo ATP luminescence, 72 h; series mostly up to 26 µM", "values": [{"smiles": "COc1ccc(C(=O)O)cc1S(=O)(=O)Nc1cc(C(F)(F)F)ccc1N(C)C", "outcome": "inactive"}, {"smiles": "CC(=O)N1CCN(C(=O)C2(NC(=O)NC(C)(C)C)CCCCC2)CC1", "outcome": "inactive"}, {"smiles": "COc1ccc(C(=O)Nc2cc(F)ccc2N2CCCCC2)cc1S(=O)(=O)O", "outcome": "inactive"}, {"smiles": "CC(=O)N1CCN(C(=O)[C@@H]2CCN2C(=O)Nc2ccc(C)cc2)CC1", "outcome": "inactive"}, {"smiles": "O=S(=O)(Nc1cc(C(F)(F)F)ccc1N1CCCCC1)c1ccc(C(F)(F)F)cc1", "outcome": "inactive"}, {"smiles": "COc1ccc(C(=O)O)cc1S(=O)(=O)Nc1cc(C(F)(F)F)ccc1N1CCCCC1", "outcome": "inactive"}, {"smiles": "Cn1cnc(S(=O)(=O)Nc2cc(C(F)(F)F)ccc2N2CCCCC2)c1", "outcome": "inactive"}, {"smiles": "CC(=O)N1CCN(C(=O)C2(NC(=O)Nc3ccc(F)cc3)CCCC2)CC1", "outcome": "inactive"}, {"smiles": "O=S(=O)(O)c1ccc(N2N=C(c3ccccc3)CC2c2ccccc2)cc1", "note": "(configuration not stated)", "outcome": "inactive"}, {"smiles": "CC(=O)N1CCN(C(=O)C2(NC(=O)Nc3ccc(C(C)C)cc3)CCCCC2)CC1", "outcome": "inactive"}, {"smiles": "COc1cccc(NC(=O)NC2(C(=O)N3CCN(C(C)=O)CC3)CCCCC2)c1", "outcome": "inactive"}, {"smiles": "O=C(Nc1cc(C(F)(F)F)ccc1N1CCCCC1)c1ccc(S(=O)(=O)O)cc1", "outcome": "inactive"}, {"smiles": "CC(=O)N1CCN(C(=O)C2(NC(=O)Nc3ccc(F)cc3)CCCCC2)CC1", "outcome": "inactive"}, {"smiles": "CC(=O)N1CCN(C(=O)CNC(=O)Nc2ccc(C)cc2)CC1", "outcome": "inactive"}, {"smiles": "NC(=NCCc1c[nH]c2ccccc12)NS(=O)(=O)c1cc(F)ccc1F", "outcome": "inactive"}, {"smiles": "CC(=O)N1CCN(C(=O)C2(NC(=O)NCCc3ccccc3)CCCCC2)CC1", "outcome": "inactive"}, {"smiles": "COc1ccc(C(=O)Nc2ccccc2N2CCCCC2)cc1S(=O)(=O)O", "outcome": "inactive"}, {"smiles": "COc1ccc(C(=O)O)cc1S(=O)(=O)Nc1cc(C(F)(F)F)ccc1N1CCOCC1", "outcome": "inactive"}, {"smiles": "CC(=O)N1CCN(C(=O)C2(NC(=O)Nc3ccc(C(F)(F)F)cc3)CCCCC2)CC1", "outcome": "inactive"}, {"smiles": "O=S(=O)(Nc1cc(C(F)(F)F)ccc1N1CCCCC1)c1ccc(Cl)cc1", "outcome": "inactive"}, {"smiles": "O=S(=O)(Nc1cc(C(F)(F)F)ccc1N1CCCCC1)c1ccc(-c2ccccc2)cc1", "outcome": "inactive"}, {"smiles": "O=[N+]([O-])c1ccc(S(=O)(=O)Nc2cc(C(F)(F)F)ccc2N2CCCCC2)c([N+](=O)[O-])c1", "outcome": "inactive"}]}]}
